# Results taken from the supplement of paper PMC8728848.
# Only a selection was taken, and the strongest signals are over-represented in it overall.
# How the values were obtained:
# Assay in all cases: glycan array binding signal (z-score within array); higher = stronger binding
# Gal3S(b1-3)GlcNAc = conditions: glycan notation: IUPAC condensed, linker removed
# Summary of the method: (§1)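 Negative Z-scores can be read as non-binding. The Z-score is calculated within each array and then averaged across arrays of one protein sequence at different concentrations or buffers and across linkers. Arrays, 3228 in all, were curated from the Consortium for Functional Glycomics database and kept only where the protein sequence was available.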
# Gal3S6S(b1-4)GlcNAc = conditions: glycan notation: IUPAC condensed, linker removed
# Summary of the method: as §1
# [1] = system: Gal3S(b1-4)[Fuc(a1-3)]Glc; conditions: glycan notation: IUPAC condensed, linker removed
# Summary of the method: as §1
# Gal3S(b1-3)GalNAc = conditions: glycan notation: IUPAC condensed, linker removed
# Summary of the method: as §1
# [2] = system: Gal(b1-4)GlcNAc(b1-6)[Gal(b1-3)]GalNAc; conditions: glycan notation: IUPAC condensed, linker removed
# Summary of the method: as §1
# Gal(b1-6)Gal = conditions: glycan notation: IUPAC condensed, linker removed
# Summary of the method: as §1
# [3] = system: Gal3S(b1-4)[Fuc(a1-3)]Glc6S; conditions: glycan notation: IUPAC condensed, linker removed
# Summary of the method: as §1
# [4] = system: Gal3S(b1-4)[Fuc(a1-3)]GlcNAc6S; conditions: glycan notation: IUPAC condensed, linker removed
# Summary of the method: as §1
# [5] = system: Gal3S(b1-4)[Fuc(a1-3)]GlcNAc; conditions: glycan notation: IUPAC condensed, linker removed; mutation: R125K
# Summary of the method: as §1
# [6] = system: Gal(b1-4)GlcNAc(b1-6)GalNAc; conditions: glycan notation: IUPAC condensed, linker removed
# Summary of the method: as §1
# Gal3S(b1-4)Glc = conditions: glycan notation: IUPAC condensed, linker removed
# Summary of the method: as §1
# Gal6S(b1-3)GlcNAc = conditions: glycan notation: IUPAC condensed, linker removed
# Summary of the method: as §1
# Gal(b1-4)GlcNAc = conditions: glycan notation: IUPAC condensed, linker removed
# Summary of the method: as §1
# Gal3S(b1-4)GlcNAc6S = conditions: glycan notation: IUPAC condensed, linker removed
# Summary of the method: as §1
# Gal3S(b1-4)GlcNAc = conditions: glycan notation: IUPAC condensed, linker removed
# Summary of the method: as §1
# Gal6S(b1-4)GlcNAc = conditions: glycan notation: IUPAC condensed, linker removed
# Summary of the method: as §1
# Gal(b1-4)Glc = conditions: glycan notation: IUPAC condensed, linker removed
# Summary of the method: as §1
# Gal4S6S(b1-4)GlcNAc = conditions: glycan notation: IUPAC condensed, linker removed
# Summary of the method: as §1
# Gal3S6S(b1-4)GlcNAc6S = conditions: glycan notation: IUPAC condensed, linker removed
# Summary of the method: as §1
# [7] = system: Gal3S(b1-3)[Fuc(a1-4)]GlcNAc; conditions: glycan notation: IUPAC condensed, linker removed
# Summary of the method: as §1
# SRLC (Mus musculus), Q8VIF6, sequence (Q8VIF6 other isoform, or with tags, fused parts or gaps): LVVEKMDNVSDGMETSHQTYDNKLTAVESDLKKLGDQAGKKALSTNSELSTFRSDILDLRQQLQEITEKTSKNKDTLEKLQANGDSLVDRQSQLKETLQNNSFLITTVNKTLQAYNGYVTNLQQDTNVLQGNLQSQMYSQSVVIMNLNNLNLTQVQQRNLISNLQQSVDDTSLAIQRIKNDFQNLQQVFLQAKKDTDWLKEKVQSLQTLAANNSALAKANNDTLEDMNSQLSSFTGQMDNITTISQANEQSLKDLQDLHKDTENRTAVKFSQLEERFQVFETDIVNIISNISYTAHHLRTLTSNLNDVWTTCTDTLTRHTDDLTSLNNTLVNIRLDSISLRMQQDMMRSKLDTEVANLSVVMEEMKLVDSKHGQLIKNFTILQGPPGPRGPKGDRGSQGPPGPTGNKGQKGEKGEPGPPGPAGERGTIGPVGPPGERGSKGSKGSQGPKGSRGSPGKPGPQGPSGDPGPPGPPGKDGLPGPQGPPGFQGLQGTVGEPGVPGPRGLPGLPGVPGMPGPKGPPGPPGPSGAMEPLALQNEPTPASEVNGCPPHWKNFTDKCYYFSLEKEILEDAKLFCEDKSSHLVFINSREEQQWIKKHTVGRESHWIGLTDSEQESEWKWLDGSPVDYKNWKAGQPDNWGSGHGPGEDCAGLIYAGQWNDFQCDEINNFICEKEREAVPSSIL
# PILRa (Mus musculus), Q2YSF3, sequence (Q2YSF3 entry or part of it): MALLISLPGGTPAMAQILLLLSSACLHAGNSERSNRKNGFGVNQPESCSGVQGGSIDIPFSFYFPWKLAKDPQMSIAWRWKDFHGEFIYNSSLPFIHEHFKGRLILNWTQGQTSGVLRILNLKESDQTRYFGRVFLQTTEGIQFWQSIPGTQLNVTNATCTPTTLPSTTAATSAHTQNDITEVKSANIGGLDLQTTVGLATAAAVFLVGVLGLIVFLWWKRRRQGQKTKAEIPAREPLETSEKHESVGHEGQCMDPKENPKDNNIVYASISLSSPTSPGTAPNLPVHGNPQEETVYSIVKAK
# CHI3L1 (Homo sapiens), P36222, sequence (P36222 whole entry): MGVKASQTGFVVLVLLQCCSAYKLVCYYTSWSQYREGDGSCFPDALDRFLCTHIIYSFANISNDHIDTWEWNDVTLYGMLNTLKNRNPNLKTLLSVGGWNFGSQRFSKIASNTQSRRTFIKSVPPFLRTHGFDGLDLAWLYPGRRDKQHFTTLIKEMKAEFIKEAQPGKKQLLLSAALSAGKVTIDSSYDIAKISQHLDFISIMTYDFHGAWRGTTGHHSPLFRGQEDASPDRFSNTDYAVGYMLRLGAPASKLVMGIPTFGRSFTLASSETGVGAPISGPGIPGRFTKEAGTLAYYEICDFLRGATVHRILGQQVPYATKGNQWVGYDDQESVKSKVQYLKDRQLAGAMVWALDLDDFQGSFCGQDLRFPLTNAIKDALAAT
# 6RG (Lolium perenne), B9U140, sequence (B9U140 entry or part of it): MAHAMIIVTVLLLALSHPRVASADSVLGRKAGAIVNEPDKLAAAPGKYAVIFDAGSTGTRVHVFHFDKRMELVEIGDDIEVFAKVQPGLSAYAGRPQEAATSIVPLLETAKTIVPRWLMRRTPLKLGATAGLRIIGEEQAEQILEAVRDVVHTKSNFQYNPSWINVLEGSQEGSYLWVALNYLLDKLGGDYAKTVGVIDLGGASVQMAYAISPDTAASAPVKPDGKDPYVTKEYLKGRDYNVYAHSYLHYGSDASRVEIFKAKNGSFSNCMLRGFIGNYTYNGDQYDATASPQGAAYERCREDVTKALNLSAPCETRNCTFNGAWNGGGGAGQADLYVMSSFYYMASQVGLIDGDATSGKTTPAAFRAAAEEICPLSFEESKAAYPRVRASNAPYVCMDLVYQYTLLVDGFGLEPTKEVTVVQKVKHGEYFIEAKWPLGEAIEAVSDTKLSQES
# Aggrecan (Rattus norvegicus), NP_071526, sequence (chain, as listed by the source): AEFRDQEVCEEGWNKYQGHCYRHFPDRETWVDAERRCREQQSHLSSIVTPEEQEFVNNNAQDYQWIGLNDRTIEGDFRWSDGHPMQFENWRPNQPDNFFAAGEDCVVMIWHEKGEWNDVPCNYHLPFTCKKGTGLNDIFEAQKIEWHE
# CHT (Homo sapiens), sequence (chain, as listed by the source): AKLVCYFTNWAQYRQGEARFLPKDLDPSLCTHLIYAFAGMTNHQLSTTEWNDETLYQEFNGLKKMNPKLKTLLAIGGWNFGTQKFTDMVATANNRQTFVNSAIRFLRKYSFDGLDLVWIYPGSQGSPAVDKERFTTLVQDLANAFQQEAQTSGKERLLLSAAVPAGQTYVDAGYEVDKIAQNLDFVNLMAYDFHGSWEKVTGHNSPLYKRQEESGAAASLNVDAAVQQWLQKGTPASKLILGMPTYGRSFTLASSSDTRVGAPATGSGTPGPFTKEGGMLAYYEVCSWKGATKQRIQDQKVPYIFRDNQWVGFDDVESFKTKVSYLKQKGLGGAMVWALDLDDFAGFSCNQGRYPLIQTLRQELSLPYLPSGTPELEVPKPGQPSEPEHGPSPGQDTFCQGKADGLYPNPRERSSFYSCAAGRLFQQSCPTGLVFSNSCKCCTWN
# wLAT-1A (Homo sapiens), Q01650, sequence (Q01650 whole entry): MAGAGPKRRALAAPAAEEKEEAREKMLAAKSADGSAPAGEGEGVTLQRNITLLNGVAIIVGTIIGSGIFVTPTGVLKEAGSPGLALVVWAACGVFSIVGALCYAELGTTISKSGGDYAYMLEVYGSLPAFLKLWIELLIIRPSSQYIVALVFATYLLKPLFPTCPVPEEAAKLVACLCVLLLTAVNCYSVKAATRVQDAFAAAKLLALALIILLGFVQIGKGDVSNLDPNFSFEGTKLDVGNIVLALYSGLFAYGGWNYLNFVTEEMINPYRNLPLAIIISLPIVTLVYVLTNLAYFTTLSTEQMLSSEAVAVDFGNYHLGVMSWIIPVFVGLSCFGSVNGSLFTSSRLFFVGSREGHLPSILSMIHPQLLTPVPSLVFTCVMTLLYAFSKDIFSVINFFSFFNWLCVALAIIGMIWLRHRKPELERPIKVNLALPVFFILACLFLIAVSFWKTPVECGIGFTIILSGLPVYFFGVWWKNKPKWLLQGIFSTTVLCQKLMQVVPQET
# Regenerating Gene IV (Homo sapiens), Q9BYZ8, sequence (Q9BYZ8 whole entry, looked up): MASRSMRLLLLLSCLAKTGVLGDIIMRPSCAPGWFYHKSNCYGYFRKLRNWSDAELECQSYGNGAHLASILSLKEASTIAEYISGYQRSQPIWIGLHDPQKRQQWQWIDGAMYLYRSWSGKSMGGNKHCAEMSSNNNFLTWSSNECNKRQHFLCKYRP
# C3b (Homo sapiens), P01024, sequence (P01024 23-667): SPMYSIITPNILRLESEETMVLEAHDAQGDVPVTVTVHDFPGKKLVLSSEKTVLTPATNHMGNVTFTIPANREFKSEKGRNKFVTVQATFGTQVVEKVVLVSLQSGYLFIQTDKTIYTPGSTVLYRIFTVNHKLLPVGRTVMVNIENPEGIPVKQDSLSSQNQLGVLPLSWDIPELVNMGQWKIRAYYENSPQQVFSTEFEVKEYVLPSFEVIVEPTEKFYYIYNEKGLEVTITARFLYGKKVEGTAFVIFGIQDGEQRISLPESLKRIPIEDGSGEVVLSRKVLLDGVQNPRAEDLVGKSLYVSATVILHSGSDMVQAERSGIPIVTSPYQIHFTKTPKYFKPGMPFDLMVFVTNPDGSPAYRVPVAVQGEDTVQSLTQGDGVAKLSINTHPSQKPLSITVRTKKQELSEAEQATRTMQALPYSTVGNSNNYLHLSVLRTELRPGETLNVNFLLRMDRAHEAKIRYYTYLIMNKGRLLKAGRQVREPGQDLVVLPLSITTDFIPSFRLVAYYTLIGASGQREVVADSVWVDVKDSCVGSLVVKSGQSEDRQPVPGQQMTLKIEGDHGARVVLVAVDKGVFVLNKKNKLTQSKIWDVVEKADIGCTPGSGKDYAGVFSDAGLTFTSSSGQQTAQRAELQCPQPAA
# Avaren (Actinomycete K97), sequence (chain, as listed by the source): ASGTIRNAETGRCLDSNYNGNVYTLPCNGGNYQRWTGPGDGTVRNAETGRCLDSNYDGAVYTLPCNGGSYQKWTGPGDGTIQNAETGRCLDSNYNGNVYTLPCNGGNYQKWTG
# PILRb (Mus musculus), Q2YSF2, sequence (Q2YSF2 entry or part of it): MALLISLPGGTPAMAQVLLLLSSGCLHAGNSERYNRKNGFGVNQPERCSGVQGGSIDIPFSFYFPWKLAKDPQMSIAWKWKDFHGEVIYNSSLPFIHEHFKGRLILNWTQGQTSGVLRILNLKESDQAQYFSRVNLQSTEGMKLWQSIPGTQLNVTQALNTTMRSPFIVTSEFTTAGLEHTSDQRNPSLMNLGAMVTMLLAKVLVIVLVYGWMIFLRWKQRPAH
substance,measurement,setting,value
"C3b (Homo sapiens), P01024",glycan array binding signal (z-score),Gal3S(b1-3)GlcNAc,1.05
same,glycan array binding signal (z-score),Gal3S6S(b1-4)GlcNAc,-0.743
"PILRb (Mus musculus), Q2YSF2",glycan array binding signal (z-score),[1],0.773
Avaren (Actinomycete K97),glycan array binding signal (z-score),Gal3S(b1-3)GalNAc,-0.121
"Siglec-8 (Homo sapiens), Q9NYZ4",glycan array binding signal (z-score),[2],-0.099
same,glycan array binding signal (z-score),Gal(b1-6)Gal,-0.178
same,glycan array binding signal (z-score),Gal(b1-6)Gal; mutation: R125K,-0.117
same,glycan array binding signal (z-score),Gal3S(b1-3)GalNAc,0.076
same,glycan array binding signal (z-score),[3],0.077
same,glycan array binding signal (z-score),[4],-0.171
same,glycan array binding signal (z-score),[5],0.148
CHT (Homo sapiens),glycan array binding signal (z-score),"[6]; mutation: D138V, E140I",-0.115
same,glycan array binding signal (z-score),"Gal3S6S(b1-4)GlcNAc; mutation: D138V, E140I",-0.059
"PILRa (Mus musculus), Q2YSF3",glycan array binding signal (z-score),[6],-0.218
same,glycan array binding signal (z-score),Gal3S(b1-4)Glc,0.049
same,glycan array binding signal (z-score),Gal6S(b1-3)GlcNAc,1.62
"Regenerating Gene IV (Homo sapiens), Q9BYZ8",glycan array binding signal (z-score),[2],0.244
same,glycan array binding signal (z-score),Gal3S6S(b1-4)GlcNAc,0.332
"CHI3L1 (Homo sapiens), P36222",glycan array binding signal (z-score),Gal(b1-4)GlcNAc,-0.122
same,glycan array binding signal (z-score),Gal3S(b1-4)GlcNAc6S,-0.093
same,glycan array binding signal (z-score),Gal3S(b1-4)GlcNAc,0.706
same,glycan array binding signal (z-score),[1],0.014
"wLAT-1A (Homo sapiens), Q01650",glycan array binding signal (z-score),[6],0.12
same,glycan array binding signal (z-score),Gal6S(b1-4)GlcNAc,3.6
"Neurocan (Homo sapiens), O14594",glycan array binding signal (z-score),Gal(b1-4)Glc,-0.551
"Aggrecan (Rattus norvegicus), NP_071526",glycan array binding signal (z-score),Gal3S6S(b1-4)GlcNAc,-0.034
same,glycan array binding signal (z-score),Gal4S6S(b1-4)GlcNAc,-0.024
same,glycan array binding signal (z-score),Gal6S(b1-4)GlcNAc,0.061
"6RG (Lolium perenne), B9U140",glycan array binding signal (z-score),Gal3S(b1-4)GlcNAc6S,0.775
same,glycan array binding signal (z-score),Gal3S6S(b1-4)GlcNAc6S,2.09
same,glycan array binding signal (z-score),Gal4S6S(b1-4)GlcNAc,1.06
MpAFP RI GFP (Marinomonas primoryensis),glycan array binding signal (z-score),[6],-0.359
same,glycan array binding signal (z-score),Gal(b1-6)Gal,-0.336
same,glycan array binding signal (z-score),Gal3S(b1-3)GlcNAc,-0.429
same,glycan array binding signal (z-score),Gal3S(b1-4)Glc,0.469
"SRLC (Mus musculus), Q8VIF6",glycan array binding signal (z-score),[6],-0.239
same,glycan array binding signal (z-score),[7],-0.081
same,glycan array binding signal (z-score),Gal3S6S(b1-4)GlcNAc6S,0.13
